Results as given in the supplement of paper PMC3545927.
This is one part of the list. How many sequences the whole screen found active is unknown.

Biological target: furin, P09958
Assay: furin cleavage Z-score vs untreated control; higher = more cleavage, active = 3.5 or more, inactive = 1 or less, 8 variable residues between constant flanks
Method in brief: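 Peptides 8 residues long, fused to a cDNA oligonucleotide, were fixed to magnetic beads by the N-terminus and exposed to purified furin. The 0.01 ml reactions contained 50 mM HEPES pH 7.5 with CaCl2 and NaCl at 1:10 enzyme:substrate and ran 7.5, 15 or 30 min. For the cleavage Z-score, log counts of sequenced released DNA were compared with furin-free reactions, lowess-adjusted and scaled by median absolute deviation.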

Sequence of furin, P09958 (P09958 whole entry): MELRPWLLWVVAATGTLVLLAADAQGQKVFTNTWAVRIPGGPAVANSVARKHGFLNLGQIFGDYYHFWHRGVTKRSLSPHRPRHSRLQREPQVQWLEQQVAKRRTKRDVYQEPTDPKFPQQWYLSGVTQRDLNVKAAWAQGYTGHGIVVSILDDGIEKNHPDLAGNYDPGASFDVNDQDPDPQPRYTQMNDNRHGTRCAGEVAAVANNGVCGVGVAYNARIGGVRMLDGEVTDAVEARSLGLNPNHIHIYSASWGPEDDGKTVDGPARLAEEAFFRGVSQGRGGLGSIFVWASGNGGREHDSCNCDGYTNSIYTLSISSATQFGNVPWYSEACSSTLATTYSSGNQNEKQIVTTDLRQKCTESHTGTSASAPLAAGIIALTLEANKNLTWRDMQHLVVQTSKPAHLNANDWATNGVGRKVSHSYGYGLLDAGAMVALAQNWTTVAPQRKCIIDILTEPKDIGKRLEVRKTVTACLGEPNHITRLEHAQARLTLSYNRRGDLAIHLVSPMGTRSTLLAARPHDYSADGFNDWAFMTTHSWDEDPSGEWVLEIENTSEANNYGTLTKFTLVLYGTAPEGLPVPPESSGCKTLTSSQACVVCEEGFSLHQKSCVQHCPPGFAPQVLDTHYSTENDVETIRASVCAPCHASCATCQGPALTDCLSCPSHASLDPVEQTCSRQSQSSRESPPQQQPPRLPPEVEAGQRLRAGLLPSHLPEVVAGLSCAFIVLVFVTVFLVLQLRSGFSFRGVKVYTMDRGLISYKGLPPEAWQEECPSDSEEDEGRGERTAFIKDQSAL

Sequence | furin cleavage Z-score (7.5 min) | furin cleavage Z-score (15 min) | furin cleavage Z-score (30 min)
CAVVCCSPSYAGNASASA [HC2059] | 0.343 (inactive) | 0.71 (inactive) | -0.572 (inactive)
CANTNGSWHLAGNASASA [HC368] | -0.455 (inactive) | 0.77 (inactive) | -0.519 (inactive)
CARRQPIPKAAGNASASA [HC191] | -0.467 (inactive) | -0.696 (inactive) | -2.34 (inactive)
CARRGRAGSDAGNASASA [FS-2065] | -0.603 (inactive) | -0.507 (inactive) | -0.432 (inactive)
CARRGRPGLKAGNASASA [FS-2066] | -0.499 (inactive) | -1.08 (inactive) | -0.201 (inactive)
CARRGRAARHAGNASASA [FS-1609] | 7.16 (active) | 6.27 (active) | 7.79 (active)
CARRKRYAEHAGNASASA [FS-3056] | 8.67 (active) | 11.2 (active) | 9.71 (active)
CAEDAASLRAAGNASASA [HC1536] | 1.18 | 0.0869 (inactive) | 0.0662 (inactive)
CARKARWLRAAGNASASA [FS-2262] | 8.22 (active) | 9.39 (active) | 8.11 (active)
CARDPRAAIQAGNASASA [FS-2905] | -0.00694 (inactive) | -0.144 (inactive) | 0.0435 (inactive)
CARKARYAIQAGNASASA [FS-1901] | 1.15 | 3.07 | 5.59 (active)
CAVVCCSMSAAGNASASA [HC2083] | 0.0703 (inactive) | -1.17 (inactive) | -0.85 (inactive)
CAGGWVAAQLAGNASASA [HC1067] | -0.864 (inactive) | -1.6 (inactive) | 0.105 (inactive)
CAVVVATDALAGNASASA [HC877] | -0.345 (inactive) | -0.967 (inactive) | -0.904 (inactive)
CARVQRMAEHAGNASASA [FS-2841] | 2.56 | 3.98 (active) | 4.15 (active)
CARRKRKKKHAGNASASA [FS-1777] | -0.226 (inactive) | 0.662 (inactive) | 2.03
CARRKRCMRHAGNASASA [FS-2295] | 6.23 (active) | 8.55 (active) | 6.72 (active)
CARRKRYAIQAGNASASA [FS-3205] | 8.13 (active) | 11.7 (active) | 10.8 (active)
CAREIRSEEPAGNASASA [FS-2005] | 0.429 (inactive) | -0.412 (inactive) | -0.762 (inactive)
CARRKRYAIQAGNASASA [FU8] | 8.03 (active) | 11.3 (active) | 11.2 (active)
CARRKRKVLHAGNASASA [FS-2515] | 1.78 | 1.49 | 4.34 (active)
CARCRKSCEHAGNASASA [FS-1997] | -0.455 (inactive) | -0.923 (inactive) | 0.798 (inactive)

Sequence | furin cleavage Z-score (7.5 min) | furin cleavage Z-score (15 min) | furin cleavage Z-score (30 min)
CAEVATSTWVAGNASASA [HC2183] | -1.15 (inactive) | -1.35 (inactive) | -0.393 (inactive)
CASTPCSQHLAGNASASA [HC2542] | -0.0132 (inactive) | 0.861 (inactive) | 2.13
CAITLTHPVTAGNASASA [HC978] | -0.565 (inactive) | -1.36 (inactive) | -0.511 (inactive)
CACVVTSTWVAGNASASA [HC2160] | -0.122 (inactive) | 1.54 | -0.488 (inactive)
CARERKAGCKAGNASASA [DV2] | 0.35 (inactive) | 1.62 | 2.14
CAMEEYSQHLAGNASASA [HC17] | -0.583 (inactive) | 0.186 (inactive) | 0.59 (inactive)
CASVLCECYDAGNASASA [HC918] | -0.934 (inactive) | -1.47 (inactive) | -0.91 (inactive)
CARKARMLYQAGNASASA [FS-2685] | 1.39 | 5.49 (active) | 5 (active)
CARKARIISQAGNASASA [FS-3157] | 1.75 | -1.95 (inactive) | -0.675 (inactive)
CARRKRKKEVAGNASASA [FS-2296] | 1.16 | -1.15 (inactive) | 1.21
CANTLTCYIKAGNASASA [HC1516] | -0.56 (inactive) | -0.15 (inactive) | -0.828 (inactive)
CARRKRHSEHAGNASASA [FS-3166] | 10.5 (active) | 10.9 (active) | 8.79 (active)
CARRKRYISQAGNASASA [FS-1780] | 6.79 (active) | 7.45 (active) | 9.13 (active)
CARKAVTHINAGNASASA [HC1427] | -0.202 (inactive) | -1.07 (inactive) | 0.0109 (inactive)
CARKARSYIKAGNASASA [FS-2340] | -0.0545 (inactive) | 0.583 (inactive) | 3.72 (active)
CAKKTPMGFSAGNASASA [HC1476] | -0.403 (inactive) | 1.01 | -1.33 (inactive)
CAHEECSQHLAGNASASA [HC1675] | -0.578 (inactive) | 0.64 (inactive) | 1.48
CAVVCQSMSYAGNASASA [HC99] | 0.407 (inactive) | 0.993 (inactive) | 0.767 (inactive)
CAPCQVPSPEAGNASASA [HC1217] | 0.307 (inactive) | -0.147 (inactive) | 0.789 (inactive)
CAHVQRQRREAGNASASA [FS-441] | 12.3 (active) | 12.8 (active) | 9.16 (active)
CAYSPGQRVEAGNASASA [HC1468] | -0.672 (inactive) | 1.68 | -1.81 (inactive)
CAPCCRQRREAGNASASA [FS-471] | 10.1 (active) | 8.7 (active) | 8.83 (active)
